Data as given in PubChem BioAssay AID504558 (Broad Institute, 2011).
The campaign covered roughly 350,000 compounds. About 2,400 (0.69%) were called active. Rule as the data show it: active = inhibition above about 41%; inconclusive = no clear call, values can overlap the other calls; inactive = below that. The sample as a whole holds a higher share of actives than the screen did.

assay: EBV LMP1-driven NF-kappaB luciferase reporter inhibitors, primary screen, cell-based, luminescence, single point (AID 504558); conditions: LMP1-induced NF-kappaB luciferase reporter cells, at 12.5 µM, stronger effect = higher value;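 also: 0% = neutral control wells and 100% = reference inhibitor control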

SMILES	inhibition
CCOc1cc2ccccc2cc1C(=O)Nc1ccccn1	-13.7% (inactive)
C[C@H]1CN([C@@H](C)CO)C(=O)CCCn2nncc2CO[C@@H]1CN(C)S(=O)(=O)c1cccc(C#N)c1	2.8% (inactive)
Cc1ccccc1OS(=O)(=O)c1cccc([N+](=O)[O-])c1	0.335% (inactive)
CC(C)c1cc(N=O)cc(C(C)C)c1O	11.3% (inactive)
Cc1cc(N/N=C\c2ccc(Br)cc2)nc(-n2nc(C)cc2C)n1	47.1% (active)
COCOCCn1cc(CN2CCS(=O)(=O)N(Cc3ccc(-c4cccc(N(C)C)c4)cc3)C(CC(C)C)C2=O)nn1 (configuration not stated)	5.25% (inactive)
Cc1ccc(CN(C)C[C@@H]2OCc3cnnn3CCCC(=O)N([C@@H](C)CO)C[C@H]2C)cc1	0.256% (inactive)
COc1cccc(CNc2nc(C(F)(F)F)nc3ccccc23)c1	-0.361% (inactive)
C[C@@H]1CN([C@H](C)CO)S(=O)(=O)c2ccc(C#C[C@@H](C)O)cc2O[C@@H]1CN(C)Cc1ccc(-c2ccccc2)cc1	-5.47% (inactive)
COC(=O)[C@H]1C[C@H](OC(=O)NCc2ccccc2)[C@@]2(O)CN(S(=O)(=O)c3ccc(C)cc3)CC2[C@H]1C(=O)OC (some centres not stated)	-13.5% (inactive)
O=C(Nc1ccc(C(=O)N2CCOCC2)cc1)Nc1cccc(C(F)(F)F)c1	65.4% (active)
CNC(=S)Nc1ccc([N+](=O)[O-])cc1	-10.6% (inactive)
Cc1cccc(N(CC(=O)N2CCCC2)S(C)(=O)=O)c1C	-6.4% (inactive)
CCNC(=S)N1CCN(c2ncccn2)CC1	-18.8% (inactive)
NC(=O)C1(Nc2ccccc2Cl)CCCC1	-6.12% (inactive)
CCN1C(=O)[C@H]2[C@@H](c3ccccc3)N[C@]3(CCCN(Cc4ccc(C)cc4)C3=O)[C@H]2C1=O	-1.4% (inactive)
COc1ccc(C(C)(C)C)cc1NC(=O)CN(C)C1=NS(=O)(=O)c2ccccc21	-11.2% (inactive)
NC(=O)c1sc2nc3c(c(-c4ccccc4)c2c1N)CCC3	44.3% (active)
Cc1ccc([C@H]2C[C@H](O)[C@@H](n3cc(COC(=O)c4ccccc4)nn3)CN2C(=O)C2CCCCC2)cc1	7.15% (inactive)

SMILES	inhibition
COc1ccc(OCC(=O)N2CCN(C(=O)c3cccs3)CC2)cc1	-13.6% (inactive)
COc1ccc(NC(=O)N(C)C[C@H]2Oc3ncc(C#C[C@@H](C)O)cc3C(=O)N([C@H](C)CO)C[C@H]2C)cc1	3.12% (inactive)
COc1ccc(Cn2c(=O)oc3ccccc32)cc1	-3.08% (inactive)
Nc1ccc(S(=O)(=O)NC(=O)c2ccccc2)cc1	5.43% (inactive)
O=C(COC(=O)c1ccccc1C(=O)N1CCN(c2ccccc2)CC1)NCc1ccccc1	-5.9% (inactive)
COc1ccc(CN2C(=O)C(CC(=O)NCc3cccc4ccccc34)CC(C(=O)N3CCOCC3)=C2C)cc1 (configuration not stated)	1.6% (inactive)
CCOc1ccc(N/C=C/C(=O)c2ccccc2)cc1	82.1% (active)
C[C@H](CO)N1C[C@H](C)[C@@H](CN(C)C(=O)C2CCCCC2)OCc2cnnn2CCCC1=O	0.386% (inactive)
CC(=O)Nc1ccc2nc(NC(=O)CS(=O)(=O)c3ccc(F)cc3)sc2c1	-1.73% (inactive)
CCc1ccc(CN(C)C(=O)CCc2nnc(-c3ccc(-c4ccccc4)cc3)o2)nc1	5.34% (inactive)
Cn1nc(N)c2ncc(C(Cl)(Cl)Cl)nc21	1.82% (inactive)
O=C(c1cc(-c2ccc(O)cc2)on1)N1CCOCC1	12% (inactive)
CC(C)OC(=O)c1ccc(NCc2cc(O)ccc2O)cc1Cl	72.4% (active)
COC(=O)[C@@]1(C)[C@H]2C(=O)N(Cc3ccccc3)C(=O)[C@H]2[C@H]2CN=C(SCC3CC3)N21	-0.447% (inactive)
COc1cc(C(=O)OCCCN2CCOCC2)cc(OC)c1OC	1.26% (inactive)
CCc1cc(-c2nnn(CCC3COCCO3)c2CC)ccc1-c1cn(Cc2ccc3ccccc3c2)nn1 (configuration not stated)	0.755% (inactive)
c1ccc(C(=NNc2nc3ccccc3s2)c2ccccn2)cc1	79.1% (active)
Cc1sc2nc(-c3ccccc3F)oc(=O)c2c1C	1.32% (inactive)
COc1ccc(/C=C2\CCc3ccccc3C2=O)c(OC)c1OC	-2.98% (inactive)

SMILES	inhibition
Cn1ncc([N+](=O)[O-])c1C(=O)Nc1cc(Cl)ccc1Cl	1.05% (inactive)
C/C(=N/Nc1nc(-c2ccccc2)c(CC(=O)O)s1)c1ccccc1	-38.4% (inactive)
O=C(Nc1cccc2ccccc12)NC1CC1	-3.72% (inactive)
CC(C)c1cc(C(=O)N(C)C2CCCN(Cc3ccccc3F)C2)n(C)n1 (configuration not stated)	3.75% (inactive)
COc1ccc(S(=O)(=O)N2CCN(C(=S)NCC3CCCO3)CC2)cc1OC (configuration not stated)	74.2% (active)
NC(CSC(c1ccccc1)(c1ccccc1)c1ccc(-c2ccccc2)cc1)C(=O)O (configuration not stated)	-1.87% (inactive)
CCOc1cc(/C=C(/C#N)c2ccc(Cl)cc2)cc(Cl)c1OCC(=O)O	43.8% (active)
O=C(N=C1SC2CS(=O)(=O)CC2N1Cc1ccccc1)c1ccccc1 (configuration not stated)	1.35% (inactive)
Cc1cccc(NC(=O)C2CCCN2S(=O)(=O)c2ccc(F)cc2)c1C (configuration not stated)	-1.63% (inactive)
CCOc1ccc(N/C=C/C(=O)c2cc(OC)c(OC)c(OC)c2)cc1	-9.23% (inactive)
CC1=C(C(=O)N2CCOCC2)CC(CC(=O)NCC2CCCCC2)C(=O)N1Cc1ccc(F)cc1 (configuration not stated)	-0.637% (inactive)
COc1ccc(NC(=O)/C(Cl)=C(/Cl)S(=O)Cc2ccc(C)cc2)cn1 (configuration not stated)	94.5% (active)
Cc1cc(N/C=C\C(=O)c2ccc(Cl)c(Cl)c2)no1	-16.1% (inactive)
COc1cc(C)c(CN2CCN(C(=O)CCC(=O)c3ccc(C)s3)CC2)cc1OC	-18.3% (inactive)
CC(OC(=O)c1ccc(NC(=O)CC#N)cc1)C(=O)Nc1ccc(S(=O)(=O)N2CCCC2)cc1 (configuration not stated)	-2.22% (inactive)
Cc1cccc(-n2ncc(Cl)c(Cl)c2=O)c1	52.4% (active)
O=C(c1ccc(N2CCCC2=O)cc1)N1CCN(c2ccc(C(F)(F)F)cc2[N+](=O)[O-])CC1	5.85% (inactive)
O=C(O)CC(SCC(=O)Nc1ccc(Br)cc1)C(=O)O (configuration not stated)	-3.51% (inactive)
COc1ccc(/C=C/c2noc(-c3ccccc3OC(C)=O)n2)cc1	9.61% (inactive)
